# Measurements as given in the supplement of paper PMC7801607.
# Assays:
# CHO = experiment: % viability of CHO cells (MTT); higher = less toxic; details: 48 h
# Method in brief: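 CHO cells were seeded at 10^6 cells/well in 200 µL and left overnight to attach. The medium was then replaced with fresh medium containing compound at 2 or 20 µM for 48 h. Survival was read colorimetrically with the tetrazolium (MTT) assay. Percent viability was expressed relative to untreated cells.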
# HepG2-A16-CD81 = experiment: % inhibition of HepG2 viability (CellTiter-Glo); higher = more toxic; details: 5 µM
# [1] = test system: Plasmodium falciparum NF54 stage IV/V gametocytes; experiment: % inhibition of gametocyte viability (PrestoBlue); higher = more inhibition; details: 48 h
# Method in brief: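 Stage IV/V NF54 gametocytes (2% gametocytaemia, 5% haematocrit, 100 µL/well) were exposed to compound at 1 or 5 µM. Incubation was 48 h at 37 °C, stationary and hypoxic, followed by 10 µL PrestoBlue for 2 h. Fluorescence at 612 nm was read on 70 µL of transferred supernatant. Percent inhibition of gametocyte viability was normalised to DMSO and kill controls from a single run.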
# [2] = test system: Plasmodium falciparum NF54 asexual blood stage; experiment: % inhibition of asexual blood stage proliferation (pLDH); higher = more inhibition; details: 72 h
# Method in brief: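 Plasmodium falciparum NF54 ring-stage cultures (1% haematocrit, 2% parasitaemia) were exposed to compound at 2 or 20 µM in 96-well plates. Incubation was 72 h at 37 °C under 4% CO2, 3% O2 and 93% N2. Survival was read colorimetrically at 620 nm with the parasite lactate dehydrogenase assay. Percent inhibition of asexual proliferation was normalised to DMSO and kill controls, and the screen was run on two separate occasions.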
# [3] = test system: Plasmodium falciparum NF54 stage IV/V gametocytes; experiment: % inhibition of gametocyte viability (ATP bioluminescence); higher = more inhibition; details: 24 h
# Method in brief: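 In 96-well plates, compound at 1 or 5 µM was added to 30,000 density-gradient-enriched stage IV/V NF54 gametocytes per well and incubated for 24 h at 37 °C. ATP readout used the Promega BacTiter Glo bioluminescence system. Percent inhibition of gametocyte viability comes from a single run, normalised to control wells.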
# [4] = test system: Plasmodium falciparum NF54 stage IV/V gametocytes; experiment: % inhibition of gametocyte viability (luciferase reporter); higher = more inhibition; details: 48 h
# Method in brief: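 Stage IV/V gametocytes of the NF54-Pfs16-GFP-Luc line (2% gametocytaemia, 2% haematocrit) were exposed to compound at 1 or 5 µM. Incubation was 48 h at 37 °C, stationary and hypoxic. Luminescence was read on 30 µL lysate plus 30 µL Promega luciferin substrate on a GloMax-Multi+ reader with 10 s integration. Percent inhibition was normalised to DMSO and kill controls from a single run.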
# [5] = test system: Plasmodium berghei ANKA liver stage in HepG2-A16-CD81; experiment: % inhibition of liver stage parasite viability (luciferase); higher = more inhibition; details: 5 µM; 48 h
# Protocol: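 Single-concentration screen of the MMV Pandemic Response Box. P. falciparum NF54 asexual blood stages: pLDH assay, 72 h at 37 °C, 2 and 20 µM, n=2. Stage IV/V gametocytes (NF54): luciferase reporter (NF54-Pfs16-GFP-Luc, 48 h), ATP bioluminescence (24 h) and PrestoBlue (48 h) at 1 and 5 µM, n=1. P. berghei liver stage (luciferase in HepG2-A16-CD81, 48 h post infection) at 5 µM, n=4. All normalised to DMSO and kill controls as % inhibition.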
# 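Wherever % inhibition of HepG2 viability (CellTiter-Glo) is given: HepG2-A16-CD81 hepatoma cells plated as in the liver-stage assay but without sporozoites, with DMSO wells as negative and 25 µM puromycin as positive control.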
SMILES,% viability of CHO cells (CHO; 2 µM),% viability of CHO cells (CHO; 20 µM),% inhibition of HepG2 viability (HepG2-A16-CD81),% inhibition of gametocyte viability ([1]; 1 µM),% inhibition of gametocyte viability ([1]; 5 µM),% inhibition of asexual blood stage proliferation ([2]; 2 µM),% inhibition of asexual blood stage proliferation ([2]; 20 µM),% inhibition of gametocyte viability ([3]; 1 µM),% inhibition of gametocyte viability ([3]; 5 µM),% inhibition of gametocyte viability ([4]; 1 µM),% inhibition of gametocyte viability ([4]; 5 µM),% inhibition of liver stage parasite viability [5]
O=C(NCc1cccc2ccccc12)c1cccs1,101%,134%,7.63%,13.5%,24.3%,-14.2%,-4.95%,< 0%,< 0%,< 0%,< 0%,-19.8%
CCCCN1C[C@H](O)[C@@H](O)[C@H](O)[C@H]1CO,104%,108%,-0.43%,< 0%,1.8%,18.5%,43.4%,3.94%,< 0%,< 0%,< 0%,10.9%
CC(C)(C)c1ccc(OCCn2nc(C(=O)O)c3ccccc3c2=O)cc1,100%,104%,1.37%,< 0%,< 0%,4.78%,19.9%,< 0%,< 0%,< 0%,< 0%,3.4%
Fc1ccc2c(/C=C/c3cccnc3)c[nH]c2c1,107%,117%,0.955%,< 0%,6.61%,4.51%,61.2%,< 0%,< 0%,< 0%,< 0%,-23.8%
CCn1cc(C(=O)O)c(=O)c2cc(F)c(N3CCNC(C)C3)c(F)c21 (centres undefined),104%,102%,0.454%,34.9%,43.8%,36.8%,28.9%,< 0%,< 0%,< 0%,< 0%,22.1%
O=P(O)(O)C(CCCc1cccc(Oc2ccccc2)c1)S(=O)(=O)O (centres undefined),113%,109%,-5.33%,12.4%,30.6%,34.7%,69.9%,< 0%,< 0%,< 0%,3%,9.62%
COc1c(NC(=O)[C@H]2CC[C@@H](COc3ccc([N+](=O)[O-])cc3)CC2)c(F)cc2c(=O)c(C(=O)O)cn(C3CC3)c12,104%,102%,-1.96%,< 0%,23%,8.56%,70%,0.404%,< 0%,< 0%,9%,46.8%
CCc1cc(O)c(Oc2cccnc2N)cc1F,64.8%,62.9%,-0.638%,< 0%,< 0%,8.28%,20.8%,< 0%,< 0%,< 0%,< 0%,18.6%
CN(C)CCNC(=O)c1cccc2cccnc12,70.5%,19.6%,-1.05%,< 0%,< 0%,9.84%,-0.35%,< 0%,< 0%,< 0%,10.1%,16.5%
CC1(C)Cc2c(C#N)c(SCCc3ccccc3)nc(N3CCOCC3)c2CO1,112%,112%,-1.4%,9.17%,45.1%,17.3%,89.2%,< 0%,< 0%,< 0%,3.41%,18.8%
COc1ccccc1NC(=O)c1ccccc1Sc1ccc([N+](=O)[O-])cc1,85.2%,108%,-1.52%,17.1%,14.1%,-1.69%,81%,7.24%,1.71%,3.21%,8.85%,27%
Clc1cc(Cl)c2c(c1)CCc1ccccc1C2n1ccnc1 (centres undefined),100%,76.3%,26.4%,64.7%,76.1%,94.1%,89.5%,25.2%,75.4%,< 0%,81.4%,53.2%
CC[C@@]1(O)C(=O)OCc2c1cc1n(c2=O)Cc2cc3c(CN(C)C)c(O)ccc3nc2-1,88.8%,67.7%,35%,21.5%,26.1%,14.3%,82.3%,6.83%,< 0%,1.24%,5.33%,60.8%
O=S(=O)(NCB(O)O)c1ccc(-c2nnn[nH]2)cc1C(F)(F)F,86.3%,66.1%,3.27%,18%,9.79%,29.1%,28.6%,< 0%,< 0%,1.13%,3.64%,29.3%
CCc1nc(N)nc(N)c1C#CC(C)c1cc(OC)cc(-c2ccncc2)c1 (centres undefined),89.5%,52.5%,20.8%,< 0%,9.41%,51.1%,94%,< 0%,< 0%,< 0%,< 0%,70.2%
COc1cc(C)c2c(Oc3cccc(C(F)(F)F)c3)c(OC)cc(NC(C)CCCN)c2n1 (centres undefined),95.6%,-0.735%,3.86%,47.9%,71.7%,56.5%,92.1%,< 0%,70%,< 0%,79.6%,38.2%
Cc1cc(-c2ccccc2)c(C(=O)C(=O)Nc2ccc(N3CCN(c4ncc(F)cn4)CC3)cc2)n1C,90.7%,72.7%,10.6%,< 0%,< 0%,2.18%,63.9%,5.9%,5.39%,< 0%,< 0%,58.8%
Cc1onc(-c2ccccc2Cl)c1C(=O)N[C@@H]1C(=O)N2[C@@H]1SC(C)(C)[C@@H]2C(=O)O,126%,143%,-1.54%,< 0%,30.1%,8.35%,-0.0824%,< 0%,< 0%,< 0%,7.91%,17.1%
C(=C\c1nc2ccccc2[nH]1)/c1ccc2c(c1)OCO2,110%,50.4%,6.95%,57.1%,71.2%,15.3%,29.1%,< 0%,< 0%,5.91%,73.3%,-23.6%
CC[C@H]1OC(=O)[C@H](C)[C@@H](O[C@H]2C[C@@](C)(OC)[C@@H](O)[C@H](C)O2)[C@H](C)[C@@H](O[C@@H]2O[C@H](C)C[C@H](N(C)C)[C@H]2O)[C@](C)(O)C[C@@H](C)C(=O)[C@H](C)[C@@H](O)[C@]1(C)O,90.8%,55.1%,3.5%,21%,21%,-1.14%,14.1%,< 0%,< 0%,< 0%,< 0%,34%
CCC[C@@H]1C[C@@H](C(=O)N[C@@H]([C@H]2O[C@H](SC)[C@H](O)[C@@H](O)[C@H]2O)[C@H](C)Cl)N(C)C1,89.5%,103%,5.96%,10.3%,24.2%,72.9%,93.2%,< 0%,1.18%,< 0%,< 0%,92.2%
Cc1nc(Nc2ccc(F)cc2)nc(N2CCc3ccccc3C2C)c1C (centres undefined),103%,69.7%,8.08%,2.28%,4.43%,49.6%,73.1%,< 0%,43.7%,< 0%,< 0%,52.5%
